# Experiments:
# [1] = biological target: T1, Ephrin type-A receptor 3 (Homo sapiens) (UniProt P29320); conditions: at 10 µM
# T1 sequence (whole entry): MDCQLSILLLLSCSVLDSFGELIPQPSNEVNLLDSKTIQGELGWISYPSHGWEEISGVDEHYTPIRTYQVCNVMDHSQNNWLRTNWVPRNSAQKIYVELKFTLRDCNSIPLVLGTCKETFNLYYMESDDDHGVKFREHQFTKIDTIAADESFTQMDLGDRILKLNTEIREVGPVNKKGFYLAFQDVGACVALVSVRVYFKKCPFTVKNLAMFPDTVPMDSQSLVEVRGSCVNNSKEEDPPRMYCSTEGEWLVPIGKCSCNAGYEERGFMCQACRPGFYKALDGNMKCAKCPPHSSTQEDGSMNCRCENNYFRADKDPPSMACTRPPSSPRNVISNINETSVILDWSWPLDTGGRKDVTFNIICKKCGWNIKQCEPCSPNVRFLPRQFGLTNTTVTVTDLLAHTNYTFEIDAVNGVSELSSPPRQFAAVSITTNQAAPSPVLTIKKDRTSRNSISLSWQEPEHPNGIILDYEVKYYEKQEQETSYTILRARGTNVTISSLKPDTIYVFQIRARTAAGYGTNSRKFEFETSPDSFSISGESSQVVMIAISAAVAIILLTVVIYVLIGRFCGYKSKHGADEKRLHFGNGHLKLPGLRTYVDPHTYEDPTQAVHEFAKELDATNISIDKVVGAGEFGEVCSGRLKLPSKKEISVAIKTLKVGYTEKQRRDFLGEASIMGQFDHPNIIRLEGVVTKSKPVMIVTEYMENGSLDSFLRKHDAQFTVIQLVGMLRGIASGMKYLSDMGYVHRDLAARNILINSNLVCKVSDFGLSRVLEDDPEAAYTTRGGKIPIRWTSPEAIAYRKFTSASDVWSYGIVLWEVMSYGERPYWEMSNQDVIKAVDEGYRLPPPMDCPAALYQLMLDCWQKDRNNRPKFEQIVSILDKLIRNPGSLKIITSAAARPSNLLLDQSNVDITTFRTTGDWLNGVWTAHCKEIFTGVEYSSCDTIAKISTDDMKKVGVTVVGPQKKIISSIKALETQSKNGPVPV
# [2] = biological target: Ephrin type-A receptor 4 (Homo sapiens) (UniProt P54764); conditions: at 1 µM
# [3] = biological target: Ephrin type-A receptor 4 (Homo sapiens) (UniProt P54764); conditions: at 10 µM
# [4] = biological target: Ephrin type-A receptor 5 (Homo sapiens) (UniProt P54756); conditions: at 1 µM
# [5] = biological target: Ephrin type-A receptor 5 (Homo sapiens) (UniProt P54756); conditions: at 10 µM
# [6] = biological target: Ephrin type-A receptor 7 (Homo sapiens) (UniProt Q15375); conditions: at 1 µM
# [7] = biological target: Ephrin type-A receptor 7 (Homo sapiens) (UniProt Q15375); conditions: at 10 µM
# [8] = biological target: T2, Ephrin type-A receptor 8 (Homo sapiens) (UniProt P29322); conditions: at 1 µM
# T2 sequence (whole entry): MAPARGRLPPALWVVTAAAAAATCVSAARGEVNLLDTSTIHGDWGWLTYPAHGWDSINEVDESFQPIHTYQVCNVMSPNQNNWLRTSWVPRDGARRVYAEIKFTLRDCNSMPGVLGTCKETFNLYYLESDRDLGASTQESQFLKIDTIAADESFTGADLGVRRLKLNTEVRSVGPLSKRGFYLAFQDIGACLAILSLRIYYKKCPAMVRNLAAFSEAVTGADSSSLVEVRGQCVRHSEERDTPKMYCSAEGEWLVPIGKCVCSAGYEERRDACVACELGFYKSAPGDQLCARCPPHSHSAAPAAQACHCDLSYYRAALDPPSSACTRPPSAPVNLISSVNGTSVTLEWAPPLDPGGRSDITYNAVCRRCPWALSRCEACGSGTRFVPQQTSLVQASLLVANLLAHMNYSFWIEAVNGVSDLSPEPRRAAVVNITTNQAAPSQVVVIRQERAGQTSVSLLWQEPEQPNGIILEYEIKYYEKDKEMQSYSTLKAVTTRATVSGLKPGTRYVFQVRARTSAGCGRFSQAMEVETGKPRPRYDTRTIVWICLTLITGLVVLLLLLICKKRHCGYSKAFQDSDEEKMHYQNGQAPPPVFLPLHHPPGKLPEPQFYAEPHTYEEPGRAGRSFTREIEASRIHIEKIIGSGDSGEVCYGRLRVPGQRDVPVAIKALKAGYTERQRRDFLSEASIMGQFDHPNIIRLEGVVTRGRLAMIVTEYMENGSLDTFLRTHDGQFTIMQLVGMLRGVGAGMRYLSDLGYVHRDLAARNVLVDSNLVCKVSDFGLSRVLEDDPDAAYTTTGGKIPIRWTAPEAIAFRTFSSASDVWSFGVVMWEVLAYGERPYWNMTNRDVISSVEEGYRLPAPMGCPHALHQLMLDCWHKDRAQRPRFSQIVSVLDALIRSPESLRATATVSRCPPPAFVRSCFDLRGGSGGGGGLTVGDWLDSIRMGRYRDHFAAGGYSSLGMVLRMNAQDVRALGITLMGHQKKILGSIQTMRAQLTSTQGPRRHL
# [9] = biological target: T2, Ephrin type-A receptor 8 (Homo sapiens); conditions: at 10 µM
# [10] = biological target: T3, Ephrin type-B receptor 1 (Homo sapiens) (UniProt P54762); conditions: at 1 µM
# T3 sequence (whole entry): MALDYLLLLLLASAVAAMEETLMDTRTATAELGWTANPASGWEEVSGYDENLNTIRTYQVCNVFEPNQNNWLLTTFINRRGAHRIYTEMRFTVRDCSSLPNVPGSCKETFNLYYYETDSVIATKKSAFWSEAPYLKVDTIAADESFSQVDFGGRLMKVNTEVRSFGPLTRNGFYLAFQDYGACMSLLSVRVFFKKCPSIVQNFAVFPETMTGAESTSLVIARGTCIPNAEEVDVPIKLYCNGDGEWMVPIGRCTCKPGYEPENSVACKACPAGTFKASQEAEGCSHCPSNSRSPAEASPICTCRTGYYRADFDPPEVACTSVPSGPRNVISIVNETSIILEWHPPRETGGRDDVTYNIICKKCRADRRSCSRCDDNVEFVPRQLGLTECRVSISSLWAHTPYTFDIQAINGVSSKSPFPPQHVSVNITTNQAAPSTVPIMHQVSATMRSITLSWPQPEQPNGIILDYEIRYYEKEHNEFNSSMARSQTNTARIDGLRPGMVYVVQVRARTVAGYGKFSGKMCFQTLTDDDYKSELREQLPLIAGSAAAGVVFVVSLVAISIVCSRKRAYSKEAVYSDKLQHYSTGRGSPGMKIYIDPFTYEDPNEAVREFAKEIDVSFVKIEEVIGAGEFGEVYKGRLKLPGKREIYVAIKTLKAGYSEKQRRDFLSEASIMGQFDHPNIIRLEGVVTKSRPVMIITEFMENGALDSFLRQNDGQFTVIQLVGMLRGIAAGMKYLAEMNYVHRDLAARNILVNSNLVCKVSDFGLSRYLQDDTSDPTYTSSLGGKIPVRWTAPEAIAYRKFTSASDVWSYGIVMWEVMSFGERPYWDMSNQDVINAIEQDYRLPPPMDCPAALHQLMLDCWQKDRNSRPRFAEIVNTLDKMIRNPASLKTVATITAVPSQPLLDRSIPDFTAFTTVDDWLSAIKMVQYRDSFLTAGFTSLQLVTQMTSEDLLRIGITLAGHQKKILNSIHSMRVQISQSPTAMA
# Chain of Ephrin type-A receptor 4 (Homo sapiens) (P54764 whole entry): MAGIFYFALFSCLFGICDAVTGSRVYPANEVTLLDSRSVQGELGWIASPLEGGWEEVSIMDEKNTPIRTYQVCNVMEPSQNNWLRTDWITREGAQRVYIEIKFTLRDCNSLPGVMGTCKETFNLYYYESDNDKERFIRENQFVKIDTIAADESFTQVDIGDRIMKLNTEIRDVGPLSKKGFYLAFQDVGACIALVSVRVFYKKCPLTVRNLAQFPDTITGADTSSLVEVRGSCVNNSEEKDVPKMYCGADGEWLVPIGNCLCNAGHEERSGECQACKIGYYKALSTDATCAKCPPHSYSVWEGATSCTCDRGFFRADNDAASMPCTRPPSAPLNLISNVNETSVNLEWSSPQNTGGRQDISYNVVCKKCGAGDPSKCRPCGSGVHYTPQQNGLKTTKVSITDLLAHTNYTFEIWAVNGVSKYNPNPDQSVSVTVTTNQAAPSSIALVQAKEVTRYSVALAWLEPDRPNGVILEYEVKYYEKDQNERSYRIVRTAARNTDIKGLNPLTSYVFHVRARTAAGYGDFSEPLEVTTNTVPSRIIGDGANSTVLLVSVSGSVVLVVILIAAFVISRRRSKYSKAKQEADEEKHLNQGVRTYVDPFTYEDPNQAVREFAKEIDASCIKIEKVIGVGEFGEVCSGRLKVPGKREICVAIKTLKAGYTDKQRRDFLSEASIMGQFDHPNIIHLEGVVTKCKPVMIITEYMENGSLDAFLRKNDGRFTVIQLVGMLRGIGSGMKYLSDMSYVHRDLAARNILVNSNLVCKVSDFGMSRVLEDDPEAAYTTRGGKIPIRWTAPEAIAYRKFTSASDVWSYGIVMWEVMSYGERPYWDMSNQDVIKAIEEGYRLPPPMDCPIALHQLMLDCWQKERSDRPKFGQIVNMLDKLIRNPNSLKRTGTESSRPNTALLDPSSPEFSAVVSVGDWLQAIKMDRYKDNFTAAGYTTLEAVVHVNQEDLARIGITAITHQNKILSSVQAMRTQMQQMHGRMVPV
# Chain of Ephrin type-A receptor 5 (Homo sapiens) (P54756 whole entry): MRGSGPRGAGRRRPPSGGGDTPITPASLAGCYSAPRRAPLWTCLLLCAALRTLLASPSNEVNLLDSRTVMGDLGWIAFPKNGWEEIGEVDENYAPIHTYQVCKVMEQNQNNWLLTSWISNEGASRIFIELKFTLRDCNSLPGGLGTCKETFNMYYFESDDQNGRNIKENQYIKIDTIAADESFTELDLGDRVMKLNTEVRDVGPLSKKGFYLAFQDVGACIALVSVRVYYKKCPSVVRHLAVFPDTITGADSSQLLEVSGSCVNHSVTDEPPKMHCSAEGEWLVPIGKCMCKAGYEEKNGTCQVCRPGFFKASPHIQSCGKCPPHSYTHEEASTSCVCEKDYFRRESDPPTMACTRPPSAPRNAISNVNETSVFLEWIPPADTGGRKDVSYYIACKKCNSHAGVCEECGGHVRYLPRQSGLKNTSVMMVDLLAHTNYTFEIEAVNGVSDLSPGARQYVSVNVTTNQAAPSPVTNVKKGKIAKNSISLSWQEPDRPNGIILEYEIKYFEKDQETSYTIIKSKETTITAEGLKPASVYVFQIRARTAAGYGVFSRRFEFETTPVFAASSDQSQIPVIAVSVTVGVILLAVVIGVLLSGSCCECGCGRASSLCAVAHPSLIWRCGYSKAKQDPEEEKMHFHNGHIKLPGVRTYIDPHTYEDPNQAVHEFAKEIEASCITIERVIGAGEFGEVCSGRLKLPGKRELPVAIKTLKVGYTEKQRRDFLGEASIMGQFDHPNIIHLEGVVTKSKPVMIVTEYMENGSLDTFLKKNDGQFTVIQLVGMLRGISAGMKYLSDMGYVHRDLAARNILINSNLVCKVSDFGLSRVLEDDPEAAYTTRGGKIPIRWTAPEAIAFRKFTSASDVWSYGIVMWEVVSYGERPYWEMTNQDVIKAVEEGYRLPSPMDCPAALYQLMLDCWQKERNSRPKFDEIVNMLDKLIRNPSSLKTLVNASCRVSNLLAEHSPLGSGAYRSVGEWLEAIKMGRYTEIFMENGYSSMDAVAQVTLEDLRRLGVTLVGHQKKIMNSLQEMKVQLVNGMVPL
# Chain of Ephrin type-A receptor 7 (Homo sapiens) (Q15375 28-998 limits assumed): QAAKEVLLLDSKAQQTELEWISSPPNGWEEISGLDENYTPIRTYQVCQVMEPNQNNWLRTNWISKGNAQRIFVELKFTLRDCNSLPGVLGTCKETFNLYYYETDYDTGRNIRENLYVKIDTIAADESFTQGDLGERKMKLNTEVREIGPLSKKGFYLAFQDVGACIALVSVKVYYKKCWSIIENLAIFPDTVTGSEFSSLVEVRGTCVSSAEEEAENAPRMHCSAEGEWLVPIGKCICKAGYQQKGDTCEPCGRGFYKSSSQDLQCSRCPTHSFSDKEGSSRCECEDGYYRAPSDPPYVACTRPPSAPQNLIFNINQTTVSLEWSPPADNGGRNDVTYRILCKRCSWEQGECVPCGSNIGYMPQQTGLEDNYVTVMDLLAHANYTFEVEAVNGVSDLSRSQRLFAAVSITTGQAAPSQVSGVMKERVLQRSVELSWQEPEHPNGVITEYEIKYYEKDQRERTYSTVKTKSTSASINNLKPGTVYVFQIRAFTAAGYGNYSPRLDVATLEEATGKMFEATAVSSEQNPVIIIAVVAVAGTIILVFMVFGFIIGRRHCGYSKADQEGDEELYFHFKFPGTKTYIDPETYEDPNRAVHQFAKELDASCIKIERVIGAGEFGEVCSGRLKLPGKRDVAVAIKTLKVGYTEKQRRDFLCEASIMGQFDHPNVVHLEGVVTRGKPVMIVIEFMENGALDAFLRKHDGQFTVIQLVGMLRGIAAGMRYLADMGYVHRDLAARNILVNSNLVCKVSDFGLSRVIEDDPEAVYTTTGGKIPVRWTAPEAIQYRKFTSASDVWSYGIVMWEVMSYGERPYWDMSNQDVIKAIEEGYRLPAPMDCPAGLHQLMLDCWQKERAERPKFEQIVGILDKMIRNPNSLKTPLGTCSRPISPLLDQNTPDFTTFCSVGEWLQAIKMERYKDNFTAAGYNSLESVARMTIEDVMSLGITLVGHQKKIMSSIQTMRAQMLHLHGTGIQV
smiles,measurement,setting,value
Cc1nc(-c2ccccc2)c(-c2ccncc2)o1,residual activity,[1],77%
same,residual activity,[2],109%
same,residual activity,[3],102%
same,residual activity,[4],35%
same,residual activity,[5],29%
same,residual activity,[6],94%
same,residual activity,[7],89%
same,residual activity,[8],65%
same,residual activity,[9],54%
same,residual activity,[10],63%

# — ChEMBL document CHEMBL2218924, “A broad activity screen in support of a chemogenomic map for kinase signalling research and drug discovery” (Biochem J, 2013)
